What is called AC50 is the midpoint of the concentration-response curve, whichever way the signal moves.

The nature of assay [1]: CCTE_Deisenroth_5AR_NBTE_donor: CCTE's 5alpha-reductase NanoBRET Target Engagement Assay […], Deisenroth Lab (AID 2284319; active means hit-call score of the fitted dose curve at least 0.9, where 1 is the maximum; inactive means score below 0.9). Conditions: actives raise or lower the signal. Summed up: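 In this secondary endpoint, donor luminescence from SRD5A2-NanoLuc in transfected HEK293T flags artifacts. Test chemical (10 nM - 29.9 uM) is present five hours, tracer the last two; mock-tracer wells run plate-matched; data fitted bidirectionally against DMSO.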

Assay [2] in a line: CCTE_Deisenroth_5AR_NBTE_acceptor: CCTE's 5alpha-reductase NanoBRET Target Engagement Assay - Autofluorescence Screen, Deisenroth Lab (AID 2284321; active means hit-call score of the fitted dose curve at least 0.9, where 1 is the maximum; inactive means score below 0.9;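 further: compound fluorescence in the acceptor channel under 460 nm excitation flags autofluorescence artifacts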). Conditions: actives raise or lower the signal. Summed up:
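Acceptor fluorescence intensity was read as an artifact-detection endpoint. Test chemicals at an assumed nominal 100 uM were excited at 460 nm across three independent runs. Activity was fitted bidirectionally against DMSO.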
For orientation: Bioluminescence resonance energy transfer reports proximity on the nanometre scale.

In the next assay the test system is SRD5A2 (gene 6716). As to the kind of experiment: CCTE_Deisenroth_5AR_NBTE_ratio: CCTE's 5alpha-reductase NanoBRET Target Engagement Assay - Ratio, Deisenroth Lab (AID 2284322; active means hit-call score of the fitted dose curve at least 0.9, where 1 is the maximum; inactive means score below 0.9). Conditions: actives raise or lower the signal. Summed up: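 HEK293T cells transiently expressing an SRD5A2-NanoLuc fusion (20 h post-transfection) were exposed to test chemical (10 nM - 29.9 uM, 8 points) for 3 h, then testosterone tracer for a further 2 h. Acceptor/donor BRET ratio was fitted bidirectionally against DMSO baseline.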

Assay [3] is described as follows: TAMU_PeakParms_SingleDonor1434_Asystole: Texas A&M University (TAMU) 1.5-hr Human Induced Pluripotent Stem Cell (iPSC)-derived Cardiomyocytes Calcium (Ca+2) Flux Assay for Cardiotoxicity: Asystole (quiescence of beating) (AID 2284328). The method, boiled down: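 Average Ca2+-flux peak frequency (beats/s) was recorded in single-donor iPSC-derived cardiomyocytes after 90 min exposure (0.2–100 uM final, 0.5% DMSO). Asystole POD set as EC95 against DMSO, no preprocessing.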

Assay [4] in a line: IUF_NPC4_neurite_length_120hr: Leibniz Research Institute for Environmental Medicine (IUF) 120-hour Neuronal Morphology Assay for Neurite Length (NPC4) (AID 2284302; active means hit-call score of the fitted dose curve at least 0.9, where 1 is the maximum; inactive means score below 0.9). The method, boiled down: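 Neurite length, the mean in um across TUBB3-stained neurons, is derived by skeletonization of high-content images after 120 h differentiation. Compound exposure, 7 concentrations plus solvent control, ran from plating of hNPC spheres on poly-D-lysine/laminin, with medium half-replaced on day 3.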

Assay [5] can be described thus: IUF_NPC4_neurite_area_120hr: Leibniz Research Institute for Environmental Medicine (IUF) 120-hour Neuronal Morphology Assay for Neurite Area (NPC4) (AID 2284305). The method, boiled down:
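Neurite area (pixels, nuclei excluded) of TUBB3-positive neurons from hNPC spheres differentiating 5 days under continuous exposure at 37 C, 5% CO2. High-content imaging; loss of signal versus DMSO control across 7 concentrations.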

Assay [6] is described as follows: IUF_NPC2-5_cytotoxicity_72hr: Cytotoxicity Assessment at 72 hours in the Leibniz Research Institute for Environmental Medicine (IUF) Neural Progenitor Cell Migration and Differentiation Assay for Cytotoxicity (NPC2-5) (AID 2284306).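 Further: LDH release into supernatant measured by resorufin fluorescence marking membrane damage.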 Summed up:
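Membrane-integrity cytotoxicity at 72 h, read as LDH-driven resorufin fluorescence in supernatant. hNPC spheres from fetal cortex differentiate on coated plates in N2 medium, 37C, 5% CO2; seven serial compound concentrations plus solvent control (DMSO ≤0.1%).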

Assay [7] in a line: IUF_NPC2-5_cytotoxicity_120hr: Cytotoxicity Assessment at 120 hours in the Leibniz Research Institute for Environmental Medicine (IUF) Neural Progenitor Cell Migration and Differentiation Assay (NPC2-5) (AID 2284307).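 On AC50: LDH released into supernatant as membrane damage marker via resorufin fluorescence.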 Summed up:
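Sphere plating starts differentiation and exposure together at day 0. Compound solution is half-replaced on day 3. At 120 h, medium supernatant is taken for an LDH membrane-integrity read based on resazurin reduction to resorufin fluorescence.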

Assay [8] in a line: IUF_NPC2-5_cell_number_120hr: Cell Number Assessment at 120 hours in the Leibniz Research Institute for Environmental Medicine (IUF) Neural Progenitor Cell Migration and Differentiation Assay (NPC2-5) (AID 2284308; active means hit-call score of the fitted dose curve at least 0.9, where 1 is the maximum; inactive means score below 0.9;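 further: count of Hoechst-stained nuclei in migration zone around plated human neural progenitor spheres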). Summed up: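 hNPC spheres, one per well, PDL/laminin, N2 medium, 37C, 5% CO2. Dosing day 0 → half-medium change with fresh compound day 3 → fix 120 h. Readout: Hoechst+ nuclei count, migration area; 7 concentrations plus solvent control.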

A short description of assay [9]: IUF_NPC2-5_viability_120hr: Viability Assessment at 120 hours in the Leibniz Research Institute for Environmental Medicine (IUF) Neural Progenitor Cell Migration and Differentiation Assay (NPC2-5) (AID 2284312; active means hit-call score of the fitted dose curve at least 0.9, where 1 is the maximum; inactive means score below 0.9). Summed up:
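Alamar blue resorufin fluorescence read after 5 days of differentiation, with compound present from day 0 and replenished at day 3. Primary hNPC spheres on laminin-coated plates, 37C; seven concentrations plus solvent control, fitted against DMSO.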

A short description of assay [10]: IUF_NPC1_cytotoxicity_72hr: Cytotoxicity Assessment at 72 hours in the Leibniz Research Institute for Environmental Medicine (IUF) Neural Progenitor Cell Proliferation Assay (NPC1) (AID 2284332).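 Further: rising LDH signal means more cytotoxicity.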 The method, boiled down:
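Cytotoxicity by LDH membrane-integrity assay on medium supernatants, fluorescence via resazurin reduction, after 3-day single exposure of primary hNPC spheres at 37C, pH 7.2-7.6 with growth factors. Fitted upward against baseline.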

Another assay has as its system IYD (gene 389434). As to the kind of experiment: CCTE_GLTED_hIYD: CCTE's human Iodotyrosine Deiodinase (xIYD) Inhibition Assay, Great Lakes Toxicology and Ecology Division (GLTED) Lab (AID 2284317).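 Further: cell-free human IYD enzyme made in baculovirus insect cells; iodide freed from monoiodotyrosine measured by cerium arsenite color change at 420 nm.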 The method, boiled down: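 In the IYD assay, iodide released from MIT by insect-cell-expressed human enzyme was quantified after 3 h via Sandell-Kolthoff rate at 420 nm, with plate-wise normalization to MNT and solvent controls.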

Assay [11] is described as follows: CCTE_Mundy_HCI_iCellGluta_NOG_NeuriteLength: CCTE's Neurite Outgrowth Assay in iCellGluta cells for Neurite Length, Mundy Lab (AID 2284318). Summed up: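 Automated high-content imaging of betaIII-tubulin (Alexa Fluor-488) and Hoechst-stained cells gave neurite length, normalized to the DMSO baseline.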
Assay [12] in a line: CCTE_Mundy_HCI_iCellGluta_NOG_NeuronCount: CCTE's Neurite Outgrowth Assay in iCellGluta cells for Neuron Count, Mundy Lab (AID 2284340).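 Further: cells fixed about 48 h after compound addition.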 Summed up: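 Neuron count read by automated high-content imaging of Hoechst 33342 and betaIII-tubulin/Alexa Fluor-488 labelling in human iPSC glutamatergic neurons. Activity fitted relative to DMSO.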
Assay [13] can be described thus: CCTE_Mundy_HCI_iCellGluta_NOG_NeuriteCount: CCTE's Neurite Outgrowth Assay in iCellGluta cells for Neurite Count, Mundy Lab (AID 2284342).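 Further: chemical exposure about 48 hours starting 2 hours after plating.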

Inconclusive results are not listed. The source holds several records for some structures; these can differ, active in one and inactive in another. The source made the active and inactive calls. How the source made its calls, unless noted: active means hit-call score of the fitted dose curve at least 0.9, where 1 is the maximum; inconclusive means response in the unintended direction; inactive means score below 0.9.

As to `O=C1C2CC=CCC2C(=O)N1SC(Cl)(Cl)Cl` (stereo not given), the call (in [1]; in assay [2]; in the assay with SRD5A2 (gene 6716); in assay [3]) was inactive.
With `CCOP(=O)(OCC)Oc1nc(Cl)c(Cl)cc1Cl`, the call in assay [4], in assay [5], in [6], in [8], in assay [9] and in assay [10] was inactive. Besides, in assay [7], the AC50 is 169 nM (active).
For the compound `CC(C)NC(=O)N1CC(=O)N(c2cc(Cl)cc(Cl)c2)C1=O`, the compound was called inactive in the assay with IYD (gene 389434).
Still for that read-out and setting: for `CC(C)Oc1cccc(NC(=O)c2ccccc2C(F)(F)F)c1` the value was “inactive”.
Regarding `CN/C(=N\[N+](=O)[O-])NCc1cnc(Cl)s1`, the AC50 in assay [4] and in [5] was 10 µM (active) each time. Moreover, the result in [6], in [7], in assay [8], in [9], in assay [11] and in assay [10] was inactive. For the same compound, the compound was classed as inactive in assay [12] and in assay [13].
`CC(C)(C)C(=O)C(Oc1ccc(Cl)cc1)n1cncn1` (stereo not given): the outcome in [4], in assay [6], in assay [7], in assay [8], in [9] and in assay [11] was inactive. Further, the compound was called inactive in assay [10], in assay [12] and in assay [13].
For the compound `Cc1ccc(N=CN(C)C=Nc2ccc(C)cc2C)c(C)c1`, the compound was classed as inactive (in assay [1]; in assay [2]; in the assay with SRD5A2 (gene 6716)).
Regarding `CC1(C)C(C=C(Cl)Cl)C1C(=O)OC(C#N)c1cccc(Oc2ccccc2)c1` (stereo not given), the result in [4], in [5], in [6], in [7], in [8] and in assay [9] was inactive. The call in assay [11], in assay [10] and in assay [12] was inactive.
In the case of `COP(=S)(OC)SCn1nnc2ccccc2c1=O`, the compound was called inactive in assay [4], in assay [5], in [6], in assay [7], in [8] and in assay [9]. Also, the result (in assay [1]; in assay [2]; in the assay with SRD5A2 (gene 6716); in assay [10]) was inactive. The AC50 in [11] is 21.9 µM (active); in assay [12], 24.4 µM (active); in assay [13], 24.4 µM (active).
Consider `CCN(CC)C(=O)C(C)Oc1cccc2ccccc12` (stereo not given), for which the compound was classed as inactive with IYD (gene 389434).
For the compound `CC1(C)CCC(=Cc2ccc(Cl)cc2)C1(O)Cn1cncn1` (stereo not given), the compound was classed as inactive (in assay [1]; in assay [2]; with SRD5A2 (gene 6716)).
With `CCC(C)n1c(=O)[nH]c(C)c(Br)c1=O` (stereo not given), in the assay on IYD (gene 389434), the compound was called inactive.
On to `O=C(Nc1ccccc1-c1ccc(Cl)cc1)c1cccnc1Cl`, for which the call in assay [4], in assay [5], in assay [6], in [7], in [8] and in [9] was inactive. Further, the call in assay [11], in assay [10], in assay [12] and in [13] was inactive. Further, the AC50 is 23.7 µM (active) in assay [11], 50 µM (active) in assay [12] and 38.3 µM (active) in assay [13].
As for `Cc1c(COC(=O)[C@@H]2[C@H](/C=C(\Cl)C(F)(F)F)C2(C)C)cccc1-c1ccccc1`, the compound was called inactive in assay [4], in assay [5], in assay [6], in assay [7], in [8] and in assay [9]. The outcome in assay [10] was inactive. The figures for the AC50 in assay [11], in [12] and in assay [13] were 10.8 µM (active), 12.8 µM (active) and 10.6 µM (active), respectively.

Values taken from PubChem BioAssay (EPA / NIEHS).
